Test results: PubChem BioAssay (NCATS)
Results filed as inconclusive are left out. Active and inactive are the calls of the source. Calls come from the whole dose curve; as a rule, active = well fitted curve in the direction sought with a large enough effect; inconclusive = small, poorly fitted or top-dose-only effect, or another doubt; inactive = no such curve, though single readings can be large; an effect the other way counts as inactive or inconclusive.

test: Quantitative High-Throughput drug screen in 47 multiple myeloma cell lines against the NCATS MIPE library collection: Karpas417_ECACC cell viability assay (AID 1918961); settings: Karpas417 myeloma viability, CellTiter-Glo ATP luminescence, 48 h; viability (% of DMSO): at 45.8 µM (top of the series)
Summary of the method: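 Viability readout: CellTiter-Glo luminescence following 5 min room-temperature incubation with reagent. Prior exposure: 48 h, 37C, humidified 5% CO2, 500 cells per well.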
Potency is the fitted concentration of half-maximal effect.

Row | SMILES | Potency
1 | N#Cc1c(N(CC(=O)O)CC(=O)O)sc(C(=O)O)c1CC(=O)O | inactive
2 | CC(C)[C@H](O)C(=O)N[C@@H](C)C(=O)N[C@@H]1C(=O)N(C)CCc2ccccc21 | 0.0021 µM (active)
3 | CC(NCCc1ccc(O)cc1)C(O)c1ccc(O)cc1 (configuration not stated) | inactive
4 | Cc1ccccc1-n1c(Cn2nc(-c3cccc(O)c3)c3c(N)ncnc32)nc2cccc(C)c2c1=O | 4.18 µM (active)
5 | C[C@@H](NC(=O)c1ncnc(N)c1Cl)c1ncc(C(=O)Nc2cc(C(F)(F)F)c(Cl)cn2)s1 | 2.96 µM (active)
6 | CC(C)C[C@@H](C(=O)N[C@H](C(=O)OC1CCCC1)c1ccccc1)[C@H](O)C(=O)NO | 1.32 µM (active)

test: Quantitative High-Throughput drug screen in 47 multiple myeloma cell lines against the NCATS MIPE library collection: KHM11_PLB cell viability assay (AID 1918962); settings: KHM11 myeloma cell viability, CellTiter-Glo ATP luminescence, 48 h; series mostly up to 45.8 µM; note: nearly all actives have a fitted effect of over 35% in size
Summary of the method: (§1)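 We plated 500 myeloma cells per well, pinned in MIPE 4.0 compounds, and incubated for 48 hours at 37C. ATP was then quantified with CellTiter-Glo, with DMSO and media-only wells defining 100% and 0%.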

Row | SMILES | Potency
7 | N#Cc1c(N(CC(=O)O)CC(=O)O)sc(C(=O)O)c1CC(=O)O | inactive
8 | Nc1nc(Cl)nc2c1ncn2[C@@H]1O[C@H](CO)[C@@H](O)[C@H]1F | 0.0148 µM (active)
9 | O=C(O)c1ccc(O)c2ncc(N3CCOCC3)cc12 | inactive
10 | CN[C@@H]1CN(c2ccc3c(=O)c(C(=O)O)cn(-c4nccs4)c3n2)C[C@@H]1OC | 14.4 µM (active)
11 | OC[C@H]1O[C@@H](OCCc2ccc(O)cc2)[C@H](O)[C@@H](O)[C@H]1O | inactive
12 | Cc1c(-c2cccc3c(CCCOc4cccc5ccccc45)c(C(=O)O)n(Cc4cccnc4)c23)c(COc2ccc(N3CCN([S+](=O)([O-])N(C)C)CC3)cc2)nn1C | 20.9 µM (active)
13 | NS(=O)(=O)c1cc(Cl)c(Cl)c(S(N)(=O)=O)c1 | inactive
14 | COc1cc2ncn(-c3cc(OCc4ccccc4S(C)(=O)=O)c(C#N)s3)c2cc1OC | inactive
15 | Cc1cccc2c1CC[C@H](CN1CCC(c3c(Cl)cccc3Cl)CC1)C[C@@H]2O | 20.9 µM (active)
16 | CC[C@H](C)C(=O)O[C@H]1C[C@H](O)C=C2C=C[C@H](C)[C@H](CC[C@@H](O)C[C@@H](O)CC(=O)O)[C@H]21 | inactive
17 | CC(C)[C@H](O)C(=O)N[C@@H](C)C(=O)N[C@@H]1C(=O)N(C)CCc2ccccc21 | inactive
18 | Fc1ccc(CNc2ncnc3ccc(F)cc23)cc1 | 8.33 µM (active)
19 | CC(NCCc1ccc(O)cc1)C(O)c1ccc(O)cc1 (configuration not stated) | inactive
20 | Cc1ccccc1-n1c(Cn2nc(-c3cccc(O)c3)c3c(N)ncnc32)nc2cccc(C)c2c1=O | 18.7 µM (active)
21 | OC[C@H]1O[C@@H](Oc2ccc(O)cc2)[C@H](O)[C@@H](O)[C@H]1O | inactive
22 | C=CCc1cccc(C=NNC(=O)CN2CCN(Cc3ccccc3)CC2)c1O | 20.9 µM (active)
23 | CCCCC[C@H](O)C=C[C@H]1[C@H](O)CC(=O)[C@H]1CC=CCCCC(=O)O | 5.9 µM (active)
24 | C[C@@H](NC(=O)c1ncnc(N)c1Cl)c1ncc(C(=O)Nc2cc(C(F)(F)F)c(Cl)cn2)s1 | 5.26 µM (active)
25 | O=C(c1ccc(C(=O)N2CCC(N3CCCC3)CC2)c(Nc2ccccc2)c1)N1CCC(N2CCCC2)CC1 | inactive
26 | CCOC(=O)N1CCN([N+]([O-])=NOc2cc(ON=[N+]([O-])N3CCN(C(=O)OCC)CC3)c([N+](=O)[O-])cc2[N+](=O)[O-])CC1 | 6.62 µM (active)

test: Quantitative High-Throughput drug screen in 47 multiple myeloma cell lines against the NCATS MIPE library collection: JIM3_ECACC cell viability assay (AID 1918963; note: nearly all actives have a fitted effect of over 35% in size); settings: JIM3 myeloma viability, CellTiter-Glo ATP, 48 h; series mostly up to 45.8 µM
Summary of the method: as §1

Row | SMILES | Potency
27 | COc1cc2nccc(Oc3ccc(NC(=O)Nc4ccc(F)cc4F)c(F)c3)c2cc1OC | inactive
28 | Nc1nc(Cl)nc2c1ncn2[C@@H]1O[C@H](CO)[C@@H](O)[C@H]1F | 0.418 µM (active)
29 | CC1C(=O)OC2C(O)C34C5CC(C(C)(C)C)C36C(OC(=O)C6O)OC4(C(=O)O5)C12O (configuration not stated) | inactive
30 | O=C(Nc1cccc(C(F)(F)F)c1)Nc1cc(S(=O)(=O)NC2CC2)ccc1-c1ccsc1 | 23.5 µM (active)
31 | O=C(O)c1ccc(O)c2ncc(N3CCOCC3)cc12 | 18.7 µM (active)
32 | CN[C@@H]1CN(c2ccc3c(=O)c(C(=O)O)cn(-c4nccs4)c3n2)C[C@@H]1OC | 14.4 µM (active)
33 | CN(C)c1ccc(-c2nc3ncc(Cl)c(N4CCN(CC(=O)Nc5nccs5)CC4)c3[nH]2)cc1 | 3.32 µM (active)
34 | OC[C@H]1O[C@@H](OCCc2ccc(O)cc2)[C@H](O)[C@@H](O)[C@H]1O | inactive
35 | Oc1cc(O)cc(C=Cc2ccc(O)c(O)c2)c1 | 14.8 µM (active)
36 | NS(=O)(=O)c1cc(Cl)c(Cl)c(S(N)(=O)=O)c1 | inactive
37 | CC(C)C[C@H](NC(=O)c1cc2ccccc2s1)C(=O)N1CCN(C(=O)[C@H](CO)NS(=O)(=O)c2ccc(Cl)cc2Cl)CC1 | 20.9 µM (active)
38 | COc1cc2ncn(-c3cc(OCc4ccccc4S(C)(=O)=O)c(C#N)s3)c2cc1OC | inactive
39 | Cc1cccc2c1CC[C@H](CN1CCC(c3c(Cl)cccc3Cl)CC1)C[C@@H]2O | 14.8 µM (active)
40 | CC[C@H](C)C(=O)O[C@H]1C[C@H](O)C=C2C=C[C@H](C)[C@H](CC[C@@H](O)C[C@@H](O)CC(=O)O)[C@H]21 | inactive
41 | CC(C)[C@H](O)C(=O)N[C@@H](C)C(=O)N[C@@H]1C(=O)N(C)CCc2ccccc21 | inactive
42 | CN[C@H]1[C@@H](O[C@@H]2[C@H](O[C@@H]3[C@@H](O)[C@@H](O)[C@@H](N=C(N)N)[C@@H](O)[C@@H]3N=C(N)N)O[C@H](C)[C@@]2(O)C=O)O[C@@H](CO)[C@@H](O)[C@H]1O | inactive

Row | SMILES | Potency
43 | Fc1ccc(CNc2ncnc3ccc(F)cc23)cc1 | 11.8 µM (active)
44 | COc1ccc(CCN(C)CCCOc2ccc(S(=O)(=O)c3[nH]c4ccccc4c3C(C)C)cc2)cc1OC | 18.7 µM (active)
45 | Cc1cc(NC(=O)Nc2ccc(N(C)C)cc2)c2cc(F)cc(F)c2n1 | inactive
46 | CC(NCCc1ccc(O)cc1)C(O)c1ccc(O)cc1 (configuration not stated) | inactive
47 | Cc1ccccc1-n1c(Cn2nc(-c3cccc(O)c3)c3c(N)ncnc32)nc2cccc(C)c2c1=O | 3.72 µM (active)
48 | OC[C@H]1O[C@@H](Oc2ccc(O)cc2)[C@H](O)[C@@H](O)[C@H]1O | 10.5 µM (active)
49 | C=CCc1cccc(C=NNC(=O)CN2CCN(Cc3ccccc3)CC2)c1O | 23.5 µM (active)
50 | CCCCC[C@H](O)C=C[C@H]1[C@H](O)CC(=O)[C@H]1CC=CCCCC(=O)O | 20.9 µM (active)
51 | Cc1cnc(-c2cc(N3CCN(C(=O)CCS(C)(=O)=O)CC3)ncc2Cl)c(C)c1 | inactive
52 | C[C@@H](NC(=O)c1ncnc(N)c1Cl)c1ncc(C(=O)Nc2cc(C(F)(F)F)c(Cl)cn2)s1 | 13.2 µM (active)
53 | CCCCc1ccc(NS(=O)(=O)c2ccc(C)c(C(=O)N3CCN(c4cccc(C)c4C)CC3)c2)cc1 | 16.6 µM (active)
54 | CNc1nc(Nc2ccc(C(=O)N3CCOCC3)cc2OC)ncc1Cl | 20.9 µM (active)
55 | O=C(c1ccc(C(=O)N2CCC(N3CCCC3)CC2)c(Nc2ccccc2)c1)N1CCC(N2CCCC2)CC1 | inactive
56 | CC(C)C[C@@H](C(=O)N[C@H](C(=O)OC1CCCC1)c1ccccc1)[C@H](O)C(=O)NO | 5.26 µM (active)
57 | CCOC(=O)N1CCN([N+]([O-])=NOc2cc(ON=[N+]([O-])N3CCN(C(=O)OCC)CC3)c([N+](=O)[O-])cc2[N+](=O)[O-])CC1 | 9.35 µM (active)
